Experimental findings from PubChem BioAssay (NCI) are described below.

The panel holds about 79,000 compounds, 15% with a hit somewhere; the sample as a whole holds those more often. A number with no mark means an inactive call. The source made the active and inactive calls. Rule as the data show it: active = growth inhibition above about 70%; inactive = the rest.

Assay [1] is described as follows: NCI Yeast Anticancer Drug Screen. Data for the rad50 strain (AID 155).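 Also: 0% = growth of vehicle-only cultures of the same strain.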 To be noted: S. cerevisiae rad50 strain growth inhibition; at 50.0 µM; stronger effect = higher value. The essentials: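 Relative growth inhibition (compound vs vehicle) was measured in yeast with a defined repair-gene alteration.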
Assay [2] can be described thus: NCI Yeast Anticancer Drug Screen. Data for the mec2-1 strain (AID 157). To be noted: S. cerevisiae mec2-1 strain, at 50.0 µM, stronger effect = higher value. The essentials: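 Vehicle-treated cultures served as reference for growth inhibition of compound-exposed mec2-1 yeast.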
Assay [3] is described as follows: NCI Yeast Anticancer Drug Screen. Data for the sgs1 mgt1 strain (AID 161).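 Also: 0% = growth of cultures given vehicle only.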 To be noted: S. cerevisiae sgs1 mgt1 strain, at 50.0 µM, stronger effect = higher value. The essentials: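 Inhibition of yeast growth, normalised to vehicle-treated controls, is reported for a strain bearing genetic alterations in DNA damage repair.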
The nature of assay [4]: NCI Yeast Anticancer Drug Screen. Data for the cln2 rad14 strain (AID 165).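 Also: 0% = growth equal to vehicle treated cultures.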 The following applies: S. cerevisiae cln2 rad14 strain, at 50.0 µM, stronger effect = higher value. Put shortly:
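Each compound was tested on cln2 rad14 yeast. Inhibition of growth was calculated against vehicle-exposed controls.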

Assay [5] can be described thus: NCI Yeast Anticancer Drug Screen. Data for the bub3 strain (AID 167). The following applies: S. cerevisiae bub3 mutant strain, at 50.0 µM, stronger effect = higher value. Put shortly:
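Screening used yeast with an engineered genetic alteration affecting cell cycle control. Compound-exposed cultures were compared with vehicle cultures, and reduced growth was taken as inhibition.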

Assay [6] can be described thus: NCI Yeast Anticancer Drug Screen. Data for the mlh1 rad18 strain (AID 175). The following applies: S. cerevisiae mlh1 rad18 strain growth inhibition; at 50.0 µM; stronger effect = higher value. Put shortly:
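Vehicle-treated cultures served as the reference for growth inhibition in a yeast strain carrying DNA damage repair alterations exposed to each compound.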

As for `CP1(=S)CCC2=C1CCc1cc(O)ccc12` (stereo unspecified), the growth inhibition in assay [1] is 14.4%; in assay [2], -31.8%; in assay [3], 0.4%; in assay [4], -29.8%; in assay [5] it was -3.65%; in assay [6], 21.4%.
Take `[Cl][Pt]([Cl])[Cl].[NH-]C1CN2CCC1CC2` (stereo unspecified): the growth inhibition was 19.9% in assay [1]; 19.4% in assay [2]; -13.8% in assay [3]; 22.4% in assay [4]; 2.2% in assay [5]; -7.55% in assay [6].
On to `CC1(C)OCC(CO)(Nc2nc(N3CC3)nc(N3CC3)n2)CO1`, for which the growth inhibition was -12.6% in assay [1]; 2.9% in assay [2]; 3.3% in assay [3]; -38% in assay [4]; 5.6% in assay [5]; -2.8% in assay [6].
As to `CCCCCCNC(=O)CBr`, the growth inhibition was 34.6% in assay [1]; 4.55% in assay [2]; 14.6% in assay [3]; 3.4% in assay [4]; 16.8% in assay [5]; 30% in assay [6].
`C[N+](C)(C)CC1CCC/C1=N/O` (stereo unspecified): the growth inhibition in assay [1] was 44.8%; in assay [2] it was 13.4%; in assay [3], -0.5%; in assay [4], 9.95%; in assay [5], 26.8%; in assay [6] it was 34.9%.
As for `Fc1cccc2cc3cccc[n+]3cc12`, the growth inhibition in assay [1] was 5.6%; in assay [2] it was 6.65%; in assay [3], 3.55%; in assay [4], -36.3%; in assay [5], 15.6%; in assay [6], -1.8%.
Turning to `CN1C2CCC1CC(O)(c1ccc(Cl)cc1)C2` (stereo unspecified), the growth inhibition is 26.1% in assay [1]; 16.4% in assay [2]; 16.6% in assay [3]; 16.1% in assay [4]; 30.4% in assay [5]; 28.1% in assay [6].
With `O=S=NN(CC(Cl)c1ccccc1)CC(Cl)c1ccccc1` (stereo unspecified), the growth inhibition was 10.1% in assay [1]; -8.5% in assay [2]; 19.9% in assay [3]; -47.5% in assay [4]; 22.9% in assay [5]; 7.7% in assay [6].
Turning to `CCCCC1(CCO)C(=O)NC(=O)NC1=O`, the growth inhibition in assay [1] was -12.1%; in assay [2], -2.65%; in assay [3], -5.7%; in assay [4] it was -19.1%; in assay [5] it was 28.4%; in assay [6] it was -20.6%.
For the molecule `[Cl][Hg][Cl].c1ccc(N=P(c2ccccc2)(c2ccccc2)c2ccccc2)cc1`, the growth inhibition is 99.7% (active) in assay [1]; 99.8% (active) in assay [2]; 99.8% (active) in assay [3]; 99.5% (active) in assay [4]; 99.3% (active) in assay [5]; 99.6% (active) in assay [6].
As to `CC#CC(O)(C(=O)OC)c1ccccc1` (stereo unspecified), the growth inhibition in assay [1] was -7.35%; in assay [2] it was 12.6%; in assay [3], -20.8%; in assay [4], -23.6%; in assay [5], -5.1%; in assay [6], -1.9%.
Regarding `[C-]#[O+].[C-]#[O+].[C-]#[O+].[C-]#[O+].[C-]#[O+].[C-]#[O+].[Fe].[Fe].c1ccc([P-]c2ccccc2[P-]c2ccccc2)cc1` (stereo unspecified), the growth inhibition in assay [1] is 8.7%; in assay [2], 26.9%; in assay [3], -11.3%; in assay [4] it was 26.9%; in assay [5] it was 12.6%; in assay [6], 18.7%.
Turning to `O=C(Nc1ncn[nH]1)C(Cl)(Cl)Cl`, the growth inhibition in assay [1] is -4.1%; in assay [2] it was -15.9%; in assay [3], -7.15%; in assay [4] it was -53%; in assay [5], -2%; in assay [6], -7.25%.
With `c1cc[c]([Ge]([c]2ccccc2)[c]2ccccc2)cc1`, the growth inhibition in assay [1] is 23.1%; in assay [2] it was -3.8%; in assay [3] it was 3.05%; in assay [4], 20.3%; in assay [5] it was -5.15%; in assay [6] it was 14.4%.
Take `CCOP(=O)(O)OCC.[Y]`: the growth inhibition in assay [1] is 13.6%; in assay [2] it was 7.3%; in assay [3] it was 6.5%; in assay [4] it was -16.8%; in assay [5], 6.5%; in assay [6], 11.2%.
`COc1cc(C2c3cc4c(cc3[C@@H](OC)[C@H]3COC(=O)C23)OCO4)cc(OC)c1O` (stereo partly specified): the growth inhibition in assay [1] is 89.5% (active); in assay [2], 90% (active); in assay [3], 86.4% (active); in assay [4], 85.1% (active); in assay [5] it was 89.3% (active); in assay [6], 88.7% (active).
For `O=C1c2ccccc2C2(O)C3C=CCCN3CN12` (stereo unspecified), the growth inhibition in assay [1] is 2.65%; in assay [2], 9.1%; in assay [3] it was -1.25%; in assay [4], 4.15%; in assay [5], -4.05%; in assay [6], -6.75%.
On to `C=[CH][Pb]([CH]=C)([CH]=C)[O]C(C)=O`, for which the growth inhibition was 97.2% (active) in assay [1]; 98% (active) in assay [2]; 97.9% (active) in assay [3]; 98.8% (active) in assay [4]; 98.2% (active) in assay [5]; 99% (active) in assay [6].
For `O=C(O)c1cccc(Cl)c1`, the growth inhibition in assay [1] was 31.6%; in assay [2], 6%; in assay [3], 19.1%; in assay [4], 10.9%; in assay [5] it was 25.9%; in assay [6], 8.2%.
For the molecule `OC(c1ccc2ccccc2n1)C1CCCCN1` (stereo unspecified), the growth inhibition is 14.2% in assay [1]; -6.45% in assay [2]; 7.05% in assay [3]; -8.15% in assay [4]; -1.7% in assay [5]; 11.1% in assay [6].
For `CN(C)c1ccc(/C=C/C=C\C2=CC(=C\C=C/C=C3C=CC(=[N+](C)C)C=C3)/Sc3ccccc32)cc1`, the growth inhibition in assay [1] is -36.4%; in assay [2], -45.9%; in assay [3], -63.7%; in assay [4] it was -29.6%; in assay [5] it was -27.4%; in assay [6] it was -55.3%.
